Bioassay records: PubChem BioAssay, Broad Institute
Most compounds without a hit are left out; they make up all but 2.6% or so of the library.
mut p53 SMM: binds human mutant p53 on microarray; 17,000 compounds, 0.4% hits; calls only; small molecule microarray binding, anti-GST fluorescence;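 active = compounds whose four printed spots each glow above background more than chance allows, each with a p-value under 7%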
c-Myc SMM: c-Myc (human) binding. calls only. 17,000 compounds, 1.5% hits. small molecule microarray, His-c-Myc binding, anti-His fluorescence;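 active = spot fluorescence over background with P-value below 7% in all four replicate spots, showing protein binding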;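 note: score is binary with 100 for all four spots passing and 0 otherwise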
Target sequence (P01106 whole entry, looked up): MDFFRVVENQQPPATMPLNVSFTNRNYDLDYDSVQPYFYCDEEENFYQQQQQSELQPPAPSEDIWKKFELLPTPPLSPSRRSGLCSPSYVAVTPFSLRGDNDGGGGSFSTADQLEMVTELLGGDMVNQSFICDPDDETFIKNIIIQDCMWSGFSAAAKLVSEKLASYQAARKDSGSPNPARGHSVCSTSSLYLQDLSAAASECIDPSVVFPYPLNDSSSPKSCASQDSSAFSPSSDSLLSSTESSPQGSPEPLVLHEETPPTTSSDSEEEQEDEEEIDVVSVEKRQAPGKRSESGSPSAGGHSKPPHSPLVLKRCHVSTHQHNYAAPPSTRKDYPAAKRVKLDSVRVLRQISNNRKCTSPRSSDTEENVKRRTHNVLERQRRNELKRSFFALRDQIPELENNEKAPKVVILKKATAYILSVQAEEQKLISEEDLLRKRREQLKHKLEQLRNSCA
mut p53 react: restores mutant p53 pathway signaling in SW480 cells. SW480 PUMA-promoter luciferase, p53 mutant reactivation. activation, % at 9.98 µM. 28,000 compounds, 1.5% hits; in the data active = activation above about 52%; inconclusive = no clear call, values can overlap the other calls
NFkB binder: binders of human NF-kappa-B p105 | Small molecule microarray, anti-His fluorescence binding | calls only | 17,000 compounds, 1.3% hits | AID 624139;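 active = spot fluorescence over background significantly raised, with a chance value under 7% in all four replicate spots of the compound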;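 note: probe protein is his-tagged human p50 processed subunit at 1 µg/ml; raw spot fluorescence signals with no normalization applied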
STAT3 binder: binds human STAT3 on microarray; P40763; Small molecule microarray, His-STAT3 binding, anti-His fluorescence; calls only; 17,000 compounds, 0.2% hits; AID 624138;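 active = compounds whose four printed spots each show fluorescence over background unusually high for their array block, chance value under 7%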
* marks the source's active call; other numbers are inactive results; i = inactive; ? = inconclusive; . = not tested or not shown; + = active, no number.

SMILES	mut p53 SMM	c-Myc SMM	mut p53 react	NFkB binder	STAT3 binder
C[C@@H]1CN([C@@H](C)CO)C(=O)Cc2cc(NS(=O)(=O)c3ccc(Cl)cc3)ccc2O[C@@H]1CN(C)C(=O)Nc1ccc(F)cc1	i	+	-5	+	i
O=C(CSc1nnc(-c2ccccc2)o1)Nc1cccc(Br)c1	.	.	102*	.	.
CNC[C@@H]1Oc2ccc(NS(=O)(=O)c3cn(C)cn3)cc2CC(=O)N([C@H](C)CO)C[C@@H]1C	i	i	4	+	i
C[C@H](CCC(=O)O)[C@H]1CCC2[C@@H]3CC[C@@H]4C[C@H](O)CC[C@]4(C)C3C=C[C@@]21C (stereo partly drawn)	i	i	-5	+	i
C[C@]12C[C@H](O)C3C(CC[C@@H]4C[C@H](O)CC[C@]34C)C1CC[C@@H]2C(=O)CO (stereo partly drawn)	i	i	-1	i	i
COc1ccc([Si](C)(C)[C@@H]2[C@@H](CCn3cc(CCO)nn3)O[C@]3(C(=O)N(C)c4c(Br)cc(C)cc43)[C@H]2C)cc1	i	i	.	i	i
C[C@@H]1CN([C@@H](C)CO)C(=O)c2cc(NC(=O)NC3CCCCC3)ccc2O[C@H]1CN(C)C(=O)NC1CCCCC1	i	+	10	i	i
CC(C)NC(=O)Nc1cccc2c1O[C@@H](CN(C)Cc1ccc(C(F)(F)F)cc1)[C@H](C)CN([C@@H](C)CO)C2=O	i	+	-12	+	i
O=C(NC(=S)NCc1cccnc1)c1ccc(-c2cccc(Cl)c2Cl)o1	.	.	61*	.	.
Cc1ccc(NC(=O)COc2ccc3ccccc3c2Br)c([N+](=O)[O-])c1	.	.	64*	.	.
C[C@@H]1CN([C@@H](C)CO)C(=O)c2cccc(NC(=O)Nc3ccc(C(F)(F)F)cc3)c2O[C@H]1CN(C)C(=O)NC1CCCCC1	i	i	-20	i	+
c1ccc(OCc2nc3ccccc3n2Cc2ccccn2)cc1	i	i	59*	i	i
COc1ccc([N+](=O)[O-])cc1NC(=O)CS(=O)(=O)Cc1ccccc1	.	.	6	.	.
C[C@H](CO)N1C[C@H](C)[C@@H](CN(C)S(=O)(=O)c2ccc(F)cc2)OCCCC[C@H](C)Oc2ccc(NC(=O)Nc3ccc(F)cc3)cc2C1=O	i	i	.	i	i
Cc1ccc(-c2nc(SCC(=O)Nc3cc(C)c(C)cc3Br)n[nH]2)cc1	i	i	4	i	i
CCc1cccc(OCC(=O)Nc2cccc(-c3nnc(-c4ccccc4)o3)c2)c1	.	.	98*	.	.
C[C@@H]1CCCCO[C@@H](CN(C)C(=O)C2CCCCC2)[C@@H](C)CN([C@H](C)CO)C(=O)c2cc(NS(=O)(=O)c3cccs3)ccc2O1	i	+	-2	+	i
C[C@H](CO)N1C[C@H](C)[C@@H](CN(C)C(=O)Nc2ccc(C(F)(F)F)cc2)OCCCC[C@H](C)Oc2ccc(N(C)C)cc2C1=O	i	i	.	i	i
O=C(CSc1nc(-c2ccccc2)cc(C(F)(F)F)n1)c1ccc(Br)cc1	.	.	0	.	.
COc1ccc(S(=O)(=O)N(C)CC(=O)O)cc1	i	+	-11	i	i
C[C@H](CO)N1C[C@H](C)[C@H](CN(C)C(=O)NC2CCCCC2)Oc2c(NC(=O)Nc3ccc(F)cc3)cccc2C1=O	i	i	-26	i	i
CC(C)C#Cc1cnc2c(c1)C(=O)N([C@@H](C)CO)C[C@@H](C)[C@H](CN(C)Cc1cncnc1)O2	.	.	4	.	.
O=C(CSc1ncccn1)Nc1ccc(Cl)cc1Cl	i	i	134*	i	i
C[C@@H]1CCCCO[C@H](CN(C)C)[C@@H](C)CN([C@H](C)CO)C(=O)c2cc(NC(=O)Nc3ccccc3)ccc2O1	i	i	-6	i	i
CCOc1cc(CO)c(Br)cc1OCC(=O)O	i	+	-3	i	i
SMILES	mut p53 SMM	c-Myc SMM	mut p53 react	NFkB binder	STAT3 binder
Cc1ccc(S(=O)(=O)Nc2ccc3c(c2)C(=O)N([C@@H](C)CO)C[C@@H](C)[C@H](CN(C)C(=O)Nc2c(C)noc2C)O3)cc1	i	i	5	i	i
Cc1ccc2nc(-c3ccc(C)c(NC(=O)COc4ccc([N+](=O)[O-])cc4)c3)oc2c1	.	.	91*	.	.
Cc1ccc(NC(=O)c2ccc(OC(=O)CCN3C(=O)c4ccccc4C3=O)cc2)cc1	.	.	102*	.	.
COc1ccc(CN(C)C[C@H]2OCCCC[C@@H](C)Oc3ccc(NC(=O)Nc4c(C)noc4C)cc3C(=O)N([C@@H](C)CO)C[C@@H]2C)cc1	i	i	2	i	i
CC(C)c1ccc(OCC(=O)Nc2ccccc2C#N)c(Br)c1	i	i	130*	i	i
COC(=O)c1c(NC(=O)Cn2ccc([N+](=O)[O-])n2)sc2c1CCCC2	i	i	19	i	i
C[C@H](CO)N1C[C@H](C)[C@H](CN(C)C(=O)Nc2cccc3ccccc23)Oc2ccc(NC(=O)Nc3cccc4ccccc34)cc2CC1=O	i	i	0	i	i
CC1CCc2c(sc3ncn(CC(=O)Nc4ccccc4C(F)(F)F)c(=O)c23)C1 (stereo not drawn)	.	.	8	.	.
Cc1ccccc1OCC(=O)NC(=S)Nc1ccccc1-c1nc2ccccc2s1	.	.	2	.	.
C[C@@H]1CN([C@H](C)CO)C(=O)Cc2cc(NS(=O)(=O)c3ccc(Cl)cc3)ccc2O[C@H]1CN(C)CC1CCCCC1	i	+	8	i	i
Cc1nnc(SCc2nc(N)nc(Nc3ccc4ccccc4c3)n2)s1	.	.	97*	.	.
CCOC(=O)c1c(NC(=S)Nc2nc(C)cc(C)n2)sc2c1CCCCCC2	i	i	-8	i	i
COc1ccc(C(=O)Nc2ccccc2C(=O)NC(C(=O)O)C(C)C)cc1 (stereo not drawn)	i	+	3	i	i
c1ccc(-c2nsc(NC3Cc4ccccc4C3)n2)cc1	.	.	109*	.	.
C[C@@H]1CN([C@H](C)CO)C(=O)c2cccc(NC(=O)Nc3ccc(C(F)(F)F)cc3)c2O[C@@H]1CN(C)C(=O)NC1CCCCC1	i	+	-22	+	i
COc1cccc(C=NC=Nc2cccc(OC)c2)c1	i	i	38	i	i
O=C(NCCc1c[nH]c2ccccc12)Nc1ccc(Cl)c(Cl)c1	i	i	10	i	i
COc1ccc(-c2nc3cc(C(C)C)ccc3o2)cc1NC(=O)COc1ccc(C)cc1	.	.	64*	.	.
NC(=O)c1c(NC(=O)C2CC(=O)N(c3ccccc3)C2)sc2c1CCCC2 (stereo not drawn)	i	i	15	i	i
CC(C)NC(=O)N(C)C[C@@H]1OCCCC[C@H](C)Oc2ccc(NC(=O)Nc3ccc(C(F)(F)F)cc3)cc2C(=O)N([C@H](C)CO)C[C@@H]1C	i	+	-57	+	i
CC1=C(CO)C(=O)OC([C@@H](C)[C@H]2CCC3C4CC=C5C[C@@H](O[C@@H]6O[C@H](CO)[C@@H](O)[C@H](O)[C@H]6O)C[C@H](O)[C@]5(C)C4CC[C@@]32C)C1 (stereo partly drawn)	i	i	-5	i	i
Cc1ccnc(SCC(=O)Nc2cccc(Cl)c2)n1	.	.	-1	.	.
COc1ccc(-c2nc(SCC(=O)Nc3cccc(C(F)(F)F)c3)n[nH]2)cc1	.	.	-9	.	.
C[C@@H]1CN([C@@H](C)CO)C(=O)c2cc(NC(=O)C3CCCCC3)ccc2O[C@@H](C)CCCCO[C@H]1CN(C)C(=O)Nc1ccccc1	i	i	4	i	i
CCOc1ccc2ccccc2c1C(=O)NCc1cccnc1	i	i	0	i	i
COc1ccc(NC(=O)CN2C(=O)COc3ccc(Cl)cc32)cc1	.	.	5	.	.
Cc1ccc(NC(=O)CCCOc2ccccc2)c([N+](=O)[O-])c1	.	.	79*	.	.
